Screening data deposited in PubChem by National Center for Advancing Translational Sciences (NCATS).
An excerpt weighted towards active compounds, which were near 19% of everything screened.
TDP1 cell CPT: qHTS for Inhibitors of human tyrosyl-DNA phosphodiesterase 1 (TDP1): qHTS in cells in presence of CPT; Potency, µM (doses to about 46.2 µM), for inactives: at the highest dose activity change, negative = growth inhibition, usual class: inhibitors; chicken DT40 Tdp1-/-;hTDP1 cells + 20 nM CPT, ATP luminescence, 48 h; 420,000 tested, 12% active; AID 686979, 2013; note: potency is the fitted concentration of half-maximal effect; nearly all actives have a fitted effect of over 55% in size
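Chicken DT40 Tdp1-/- cells stably complemented with human TDP1 were seeded at 400 cells/well in medium containing 20 nM camptothecin, exposed to pin-transferred compounds, and grown at 37 °C for at least 48 hr. Viability was read as ATP luminescence.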
ELG1 repair inh: qHTS screen for small molecules that inhibit ELG1-dependent DNA repair in human embryonic kidney (HEK293T) cells expressing luciferase-tagged ELG1. HEK293T ELG1-luciferase reporter, luminescence, 16 h; DNA damage induced by 5-fluorouridine. 330,000 tested, 2.3% active. Potency, µM (top dose mostly 46.1 µM), for inactives: at the top dose activity change, negative = inhibition, most hits filed as inhibitors. AID 504467, 2011; note: potency is the fitted concentration of half-maximal effect; nearly all actives have a fitted effect of over 55% in size
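Reporter activity after DNA damage by 5-fluorouridine is monitored. Compound-treated cells incubate 16 hr at 37 °C, then ONE-Glo is added for 30 min before luminescence reading.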
TDP1 inh: qHTS Assay for Inhibitors of Tyrosyl-DNA Phosphodiesterase (TDP1); recombinant TDP1, AlphaScreen DNA substrate cleavage; Potency, µM (highest dose often 130 µM), inactives show top-dose activity change, negative = inhibition, most hits filed as inhibitors; 350,000 tested, 0.28% active; AID 485290, 2010; note: potency is the fitted concentration of half-maximal effect; nearly all actives have a fitted effect of over 40% in size
Target sequence (Q9NUW8 whole entry, looked up): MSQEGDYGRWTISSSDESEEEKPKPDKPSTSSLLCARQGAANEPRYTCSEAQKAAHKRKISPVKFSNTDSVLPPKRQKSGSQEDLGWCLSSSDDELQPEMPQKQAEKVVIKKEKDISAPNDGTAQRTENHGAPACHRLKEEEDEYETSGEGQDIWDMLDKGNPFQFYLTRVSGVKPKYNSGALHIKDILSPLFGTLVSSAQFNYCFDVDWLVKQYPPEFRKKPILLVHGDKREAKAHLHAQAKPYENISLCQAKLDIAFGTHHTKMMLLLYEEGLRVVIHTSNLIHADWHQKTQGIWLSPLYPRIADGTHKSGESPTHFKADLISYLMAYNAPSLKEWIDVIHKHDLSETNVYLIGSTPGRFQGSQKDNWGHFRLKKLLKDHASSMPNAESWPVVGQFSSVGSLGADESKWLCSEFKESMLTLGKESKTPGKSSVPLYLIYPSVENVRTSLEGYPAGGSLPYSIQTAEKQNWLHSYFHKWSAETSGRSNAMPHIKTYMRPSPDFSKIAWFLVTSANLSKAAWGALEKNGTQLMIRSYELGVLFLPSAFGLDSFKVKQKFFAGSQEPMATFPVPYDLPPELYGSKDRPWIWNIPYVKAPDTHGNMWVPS
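E. coli-derived human Tdp1, 1 nM final. Cpd preinc 15 min RT; substrate 15 nM final, 5 min RT; AS bead mix 10 ug/ml final, 10 min RT. Signal loss = tyrosine-FITC cleavage. No-enzyme wells = max signal.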
Giardia killer: Small Molecules that selectively kill Giardia lamblia: qHTS; 340,000 tested, 0.15% active; Giardia lamblia trophozoite viability; activity change, % at 7.66 µM, hits read low; in the data active = activity change below about -80%; inconclusive = between about -30% and that limit;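 note: parasites exposed to compound for two days anaerobically before the ATP read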
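Luminescent ATP signal served as the viability read-out, measured 15-30 min after adding ATP detection reagent to trophozoites that had been incubated with compounds for 48 hrs at 37 deg C anaerobically at 100 cells/well.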
IL1B secr inh: qHTS for Inhibitors of Inflammasome Signaling: IL-1-beta AlphaLISA Primary Screen. THP-1 LPS/ATP IL-1B secretion, AlphaLISA, 16 h; active compounds read low. activity change, % at 57.5 µM. 360,000 tested, 4.7% active. AID 743279, 2014; in the data active = activity change below about -50%; inconclusive = mostly about -30% to -49%
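Secreted IL-1B measured by AlphaLISA bead assay after 16 h compound exposure of THP-1 cells; compounds (final up to 57.5 uM) added 1 h before LPS (250 ng/mL) and ATP (1.25 mM) stimulation; lower signal means less secretion.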
TDP1 cell noCPT: qHTS for Inhibitors of human tyrosyl-DNA phosphodiesterase 1 (TDP1): qHTS in cells in absence of CPT; DT40 Tdp1-/- hTDP1 cells, no CPT, ATP luminescence, 48 h; Potency, µM (highest dose often 46.2 µM), for the others: top-dose activity change, negative = growth inhibition, actives largely listed as inhibitors; 420,000 tested, 15% active; AID 686978, 2013; note: potency is the fitted concentration of half-maximal effect; nearly all actives have a fitted effect of over 55% in size
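Growth of hTDP1-complemented DT40 Tdp1-knockout cells is measured by ATP luminescence after at least 48 hr compound exposure at 37 °C, with DMSO substituting for the 20 nM CPT used in the parallel screen.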
Active calls of the source: *; [ ] = dose if it differs, or a comment. Unless noted, calls come from the whole dose curve; as a rule, active = well fitted curve in the direction sought with a large enough effect; inconclusive = small, poorly fitted or top-dose-only effect, or another doubt; inactive = no such curve, though single readings can be large; an effect the other way counts as inactive or inconclusive. % is set by controls: 0 for no effect and ±100 for the full control effect.

Cc1cc(C(=O)Nc2cccc(-c3ccc(N4CCOCC4)nn3)c2)ccc1[N+](=O)[O-] was read as TDP1 cell CPT inconclusive, ELG1 repair inh inconclusive, Giardia killer inconclusive, IL1B secr inh -7 and TDP1 cell noCPT 26µM*.
Cc1c(C(=O)Nc2ccc(Cl)cc2)c2ccccn2c1C(=O)c1ccc(F)cc1 was read as TDP1 cell CPT -15%, ELG1 repair inh 23%, TDP1 inh -1%, Giardia killer -8, IL1B secr inh 0 and TDP1 cell noCPT -22%.
`CC(=O)Nc1ccc(NC(=O)c2ccc(CSc3ccccc3)o2)cc1` gave TDP1 cell CPT 1%, ELG1 repair inh inconclusive, TDP1 inh 1%, Giardia killer -14, IL1B secr inh inconclusive and TDP1 cell noCPT -27%.
For COc1ccc(C(O)c2nc3ccccc3n2C)cc1OC (centres undefined) the results were TDP1 cell CPT 9.2µM*, ELG1 repair inh 9.2µM*, TDP1 inh 0%, Giardia killer -4, IL1B secr inh 1 and TDP1 cell noCPT 12µM*.
For CN1C(=CC=C2C=C(I)C(=O)C(I)=C2)C(C)(C)c2ccccc21 the results were TDP1 cell CPT 18µM*, ELG1 repair inh inconclusive, TDP1 inh 10%, Giardia killer -8, IL1B secr inh 10 and TDP1 cell noCPT 16µM*.
Screening COCCNC(=O)C1(C)CCCN(Cc2cc(-c3ccccc3)on2)C1 (centres undefined) returned TDP1 cell CPT 13µM*, IL1B secr inh 39 and TDP1 cell noCPT 23µM*.
`CC1(C)Cc2ccccc2-c2n[nH]c(=S)n21` gave TDP1 cell CPT inconclusive, ELG1 repair inh -11%, TDP1 inh 2%, Giardia killer 5, IL1B secr inh 2 and TDP1 cell noCPT 23µM*.
`OC(c1cccc(F)c1)c1ncc(-c2ccc(Oc3ccccc3)cc2)[nH]1` (centres undefined) gave TDP1 cell CPT inconclusive, IL1B secr inh -23 and TDP1 cell noCPT inconclusive.
Cn1c2ccccc2c(=O)c2c(=O)n(-c3ccccc3)c(-c3ccc(C(C)(C)C)cc3)nc21 was read as TDP1 cell CPT inconclusive, ELG1 repair inh -7%, TDP1 inh 0%, Giardia killer 12, IL1B secr inh 65 and TDP1 cell noCPT inconclusive.
For O=C(CSc1nnc(-c2cccc(S(=O)(=O)N3CCCC3)c2)n1-c1ccccc1)Nc1cccc(C(=O)O)c1 the results were TDP1 cell CPT -1%, ELG1 repair inh 8%, Giardia killer 2, IL1B secr inh 14 and TDP1 cell noCPT 18%.
`COc1cccc(NC(=O)c2sc3nc(C)c(C(=O)Nc4ccc(C)cc4C)c(-c4ccc(C)o4)c3c2N)c1` gave TDP1 cell CPT 10µM*, TDP1 inh 5% and TDP1 cell noCPT 6.5µM*.
For COc1ccc(S(=O)(=O)NNC(=O)C2COc3ccccc3O2)cc1[N+](=O)[O-] (centres undefined) the results were TDP1 cell CPT -7%, ELG1 repair inh 8%, TDP1 inh -5%, Giardia killer 12, IL1B secr inh -15 and TDP1 cell noCPT -16%.
Screening CCN1CCN(c2cc(C)c3cc(NC(=O)c4ccncc4)ccc3n2)CC1 returned TDP1 cell CPT inconclusive, ELG1 repair inh inconclusive, TDP1 inh 1%, Giardia killer 10, IL1B secr inh 3 and TDP1 cell noCPT inconclusive.
Screening O=C(CSc1nc(NS(=O)(=O)c2ccccc2)cc(=O)[nH]1)Nc1ccc(Cl)cc1 returned TDP1 cell CPT -16%, ELG1 repair inh 0%, TDP1 inh 7.1µM*, Giardia killer -18, IL1B secr inh 32 and TDP1 cell noCPT -14%.
Screening COc1ccc(NC(=O)C(=O)c2cn(CC(=O)N3CCCC3)c3ccccc23)cc1OC returned TDP1 cell CPT 16µM*, ELG1 repair inh -21%, TDP1 inh 7%, Giardia killer 9, IL1B secr inh -27 and TDP1 cell noCPT 13µM*.
`CC(C)C[C@@H](CC(=O)N[C@@H](CCC(=O)O)CC(=O)O)NC(=O)[C@@H]1CCCC[C@H]1NC(=O)C[C@@H](NC(=O)C[C@H](Cc1c[nH]c2ccccc12)NC(=O)[C@@H]1CNCC[C@H]1N)C(C)C` gave TDP1 inh 11%.
Cc1ccc2[nH]c(=O)c(CN(Cc3ccccc3Cl)C(=O)N3CCOCC3)cc2c1 was read as TDP1 cell CPT inconclusive, ELG1 repair inh -3%, TDP1 inh 10%, Giardia killer -10, IL1B secr inh inconclusive and TDP1 cell noCPT 21µM*.
Cc1ccc(NCc2nc3ccccc3n2CCOc2ccccc2)cc1 was read as TDP1 cell CPT inconclusive, ELG1 repair inh inconclusive, TDP1 inh 15%, Giardia killer -14, IL1B secr inh -96* and TDP1 cell noCPT 18µM*.
For COc1cc(-c2cnc3c(NC=O)cc(-c4ccccc4)cn23)cc(OC)c1OC the results were TDP1 cell CPT 0.0092µM*, IL1B secr inh 139 and TDP1 cell noCPT 0.046µM*.
`N#C/C(=C\c1cccs1)C(=O)NCc1cccnc1` gave TDP1 cell CPT -6%, ELG1 repair inh 3%, TDP1 inh 3%, Giardia killer -21, IL1B secr inh 14 and TDP1 cell noCPT 13%.
For CCOCCCNc1nc2ccccc2n2c(CC)nnc12 the results were TDP1 cell CPT inconclusive, TDP1 inh 6% and TDP1 cell noCPT inconclusive.
`O=C(c1ccccc1NS(=O)(=O)c1ccc(F)cc1)N1CCCCC1` gave TDP1 cell CPT 4%, ELG1 repair inh -3%, TDP1 inh 2%, Giardia killer -9, IL1B secr inh 9 and TDP1 cell noCPT -9%.
`COc1ccc(-c2cc(C(=O)N3CC(C)CC(C)C3)c3ccccc3n2)cc1OC` (centres undefined) gave TDP1 cell CPT inconclusive, ELG1 repair inh inconclusive, TDP1 inh 0%[0.505 µM], Giardia killer -18, IL1B secr inh -14 and TDP1 cell noCPT inconclusive.
Screening CC1CCN(CC(=O)Nc2ccc(Cl)cc2[N+](=O)[O-])CC1 returned TDP1 cell CPT inconclusive, ELG1 repair inh -5%, TDP1 inh 8%, Giardia killer -8, IL1B secr inh -6 and TDP1 cell noCPT inconclusive.
`CCc1nn2c(=O)cc(COc3ccc(/C=C4\C(=N)N5N=C(CC(C)C)SC5=NC4=O)cc3)nc2s1` gave TDP1 cell CPT 0%, ELG1 repair inh -12%, Giardia killer -11, IL1B secr inh 20 and TDP1 cell noCPT -3%.
For O=C(NCc1cccc(C(F)(F)F)c1)N1CCN(S(=O)(=O)c2ccccc2F)CC1 the results were TDP1 cell CPT -25%, ELG1 repair inh -15%, TDP1 inh -4%, Giardia killer 8, IL1B secr inh -9 and TDP1 cell noCPT inconclusive.
